A short description of test [1]: anti-His antibody binders, primary screen, artefact control for SMM control protein annotation, biochemical, small-molecule microarray, 635 nm fluorescence (AID 1128).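 Further: score merges feature fluorescence with signal-to-noise for each printed compound spot.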 Conditions: anti-His Alexa647 antibody binding, higher = more signal.
The subject of test [2] is Human papillomavirus type 1a E7 protein (residues 1-88). The test is described as follows: HPV1a E7 small-molecule binders, primary screen, biochemical, small-molecule microarray, residues 1-88, 635 nm (AID 1129). To be noted: small-molecule microarray binding, fluorescence 635 nm; higher = more signal.
For test [3], the target named is Focal adhesion kinase 1 (Homo sapiens) (UniProt Q05397). Put plainly: small-molecule microarray binders of FAK, primary screen, biochemical, 635/667 nm fluorescence, BSA, DTT (AID 1130).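 Further: composite of spot emission at 667 nm and signal to noise over triplicate slides.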 Conditions: PTK2 binding, 635 nm fluorescence, higher = more signal.
Test [4] has as its system Fibrinogen (Alexa647-labelled). The test is described as follows: fibrinogen binders on compound microarrays, profiling panel, artefact control for SMM control-protein annotation, biochemical, small-molecule microarray, 635/667 nm fluorescence (AID 1131).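 Further: z-score merges 667 nm fluorescence with per-spot signal-to-noise over triplicate slides.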 Conditions: fibrinogen-A647 binding fluorescence, higher = more signal.
The target of test [5] is Follistatin (Homo sapiens) (UniProt P19883). The test is described as follows: follistatin binders on small-molecule microarrays, primary screen, biochemical, small-molecule microarray, 635/667 nm fluorescence (AID 1132). To be noted: FST binding, 635 nm fluorescence, higher = more signal.
Test [6] addresses Fibroblast growth factor 2 (Homo sapiens) (UniProt P09038). Put plainly: FGF2 binders on small-molecule microarrays, primary screen, biochemical, small-molecule microarray, 635/667 nm fluorescence (AID 1133). Conditions: small-molecule microarray binding, FGF2, fluorescence 635/667; higher = more signal.
Test [7] can be described thus: mitochondrial membrane potential change in A549 cells, profiling panel, cell-based, JC-1 fluorescence, basal, 24 h, 100 nL (AID 1138).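 Further: A549 lung adenocarcinoma cells under basal conditions with no added stimulus; test concentration not given here.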 Conditions: higher = more signal.
A further test deals with Lefty1. Put plainly: Lefty1 binders on small-molecule microarrays, primary screen, biochemical, small-molecule microarray, 635/667 nm fluorescence (AID 1139). Conditions: small-molecule microarray binding, fluorescence 635/667; higher = more signal.
The test system of test [8] is wheat germ agglutinin (Triticum aestivum), Alexa647-labelled. The test is described as follows: wheat germ agglutinin binders on compound microarrays, profiling panel, artefact control for SMM control-protein annotation, biochemical, small-molecule microarray, 635/667 nm fluorescence (AID 1140).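 Further: score merges 667 nm feature emission with signal to noise over triplicate slides.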 Conditions: WGA-A647 binding, 635 nm fluorescence, higher = more signal.
Test [9] has as its target Luciferin 4-monooxygenase (Photinus pyralis) (UniProt P08659). The test is described as follows: firefly luciferase enzyme inhibitors, primary screen, biochemical, luminescence, purified enzyme, 2006 set (AID 1141).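 Further: cell-free assay with purified firefly luciferase at 100 ng per well in PBS; test concentration not given here.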 To be noted: SteadyGlo luminescence, 30 min, higher = more signal, called active from +8 up or from −8 down.
In test [10] the test system is Wnt5a (protein binding on small-molecule microarray). Put plainly: Wnt5a binders on small-molecule microarray, primary screen, biophysical, 635/667 nm fluorescence (AID 1142).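 Further: fluorescence read at 667 nm with signal to noise per printed feature.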 Conditions: 635 nm fluorescence, higher = more signal.
A short description of test [11]: cell viability in Huh7 cells, primary screen, cytotoxicity control for HCV replication inhibitor project, CellTiter-Glo luminescence, basal, 48 h (AID 1143).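 Further: Huh7 hepatoma cells carrying a hepatitis C replication reporter with no stimulus; test concentration not given here.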 Conditions: Huh7 HCV replicon, higher = more signal, called active from +8 up or from −8 down. On the technique in general: In ATP-based viability assays light output follows the ATP content of the culture.
A short description of test [12]: P. aeruginosa biofilm formation inhibitors, primary screen, PAO1 strain, BacTiter-Glo luminescence, LB-PBS (AID 1144). Conditions: 12 h, higher = more signal.
Test [13] can be described thus: CREB reporter modulators without forskolin, primary screen, cell-based, PC12, CRE-LacZ reporter, unstimulated (AID 1145). Conditions: no forskolin, luminescence, 4.5 h, higher = more signal, called active from +8 up or from −8 down.
Test [14] can be described thus: CREB reporter modulators under forskolin, primary screen, cell-based, PC12, CRE-LacZ reporter, forskolin-stimulated (AID 1146).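 Further: PC12 cells with 6xCRE LacZ reporter stimulated by forskolin 10 µM; beta-galactosidase reporter signal reflecting CREB driven transcription.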 To be noted: luminescence, 4.5 h, higher = more signal, called active from +8 up or from −8 down.
Test [15] concerns the target Streptavidin (Streptomyces avidinii) (UniProt P22629). The test is described as follows: streptavidin binders on small-molecule microarray, primary screen, artefact control for SMM compound annotation, biophysical, 635/667 nm fluorescence (AID 1147).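 Further: signal reflects streptavidin binding to arrayed compounds as a control protein.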 Conditions: streptavidin binding, higher = more signal.
Test [16] can be described thus: small-molecule binders of probe aInhba, primary screen, biochemical, small-molecule microarray, 635/667 nm fluorescence (AID 1148).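 Further: score merges 667nm spot fluorescence with signal-to-noise for antibody binding to printed compounds.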 To be noted: higher = more signal.
In test [17] the target is Torsin-1A (Homo sapiens) (UniProt O14656). Put plainly: torsin A binders from cell lysate, primary screen, small-molecule microarray, wild-type, 635/667 nm (AID 1149). To be noted: COS7 hTOR1A-WT lysate, 635 nm fluorescence, higher = more signal.
Test [18] shares this target. Put plainly: small-molecule binders of mutant TOR1A in lysate, primary screen, cell lysate, small-molecule microarray, COS7 lysate, 635/667 nm fluorescence (AID 1150).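 Further: score pools 667 nm emission and signal to noise measuring lysate protein binding.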 Conditions: COS7 hTOR1A mutant lysate, 635 nm fluorescence, higher = more signal.
In test [19] the test system is Sonic hedgehog protein (Shh). The test is described as follows: small-molecule binders of Shh protein, primary screen, biochemical, small-molecule microarray, 635/667 nm fluorescence (AID 1151).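 Further: Shh protein binding to compounds spotted on small-molecule microarray slides; score combines spot fluorescence intensity with signal-to-noise across triplicate slides.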 Conditions: small-molecule microarray binding, 635 nm fluorescence; higher = more signal.

The structures appear in SMILES notation. Active and inactive are the calls of the source. Unless noted, how the calls were made is not given here.

Chain of Torsin-1A (Homo sapiens) (O14656 whole entry, looked up): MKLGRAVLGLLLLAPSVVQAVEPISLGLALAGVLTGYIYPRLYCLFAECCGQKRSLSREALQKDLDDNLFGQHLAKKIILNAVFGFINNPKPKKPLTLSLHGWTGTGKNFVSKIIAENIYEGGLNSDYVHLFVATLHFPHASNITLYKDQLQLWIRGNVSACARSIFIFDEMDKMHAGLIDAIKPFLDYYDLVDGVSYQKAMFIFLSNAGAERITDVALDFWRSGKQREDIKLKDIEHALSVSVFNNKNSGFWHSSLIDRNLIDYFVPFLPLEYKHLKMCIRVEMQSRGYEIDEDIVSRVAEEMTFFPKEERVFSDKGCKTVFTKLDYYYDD
Chain of Streptavidin (Streptomyces avidinii) (P22629 whole entry, looked up): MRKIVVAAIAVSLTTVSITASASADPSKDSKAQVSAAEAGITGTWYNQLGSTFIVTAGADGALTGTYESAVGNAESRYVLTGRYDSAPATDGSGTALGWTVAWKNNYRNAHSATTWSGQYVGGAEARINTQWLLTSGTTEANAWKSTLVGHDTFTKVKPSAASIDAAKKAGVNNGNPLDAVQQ
Chain of Fibroblast growth factor 2 (Homo sapiens) (P09038 whole entry, looked up): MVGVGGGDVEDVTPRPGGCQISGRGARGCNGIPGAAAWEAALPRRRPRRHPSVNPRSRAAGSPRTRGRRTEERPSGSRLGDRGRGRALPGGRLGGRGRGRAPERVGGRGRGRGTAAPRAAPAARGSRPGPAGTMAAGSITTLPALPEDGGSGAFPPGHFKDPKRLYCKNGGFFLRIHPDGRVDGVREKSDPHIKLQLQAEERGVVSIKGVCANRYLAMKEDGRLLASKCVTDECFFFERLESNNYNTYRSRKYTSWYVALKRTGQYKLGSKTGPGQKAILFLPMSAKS
Chain of Focal adhesion kinase 1 (Homo sapiens) (Q05397 whole entry, looked up): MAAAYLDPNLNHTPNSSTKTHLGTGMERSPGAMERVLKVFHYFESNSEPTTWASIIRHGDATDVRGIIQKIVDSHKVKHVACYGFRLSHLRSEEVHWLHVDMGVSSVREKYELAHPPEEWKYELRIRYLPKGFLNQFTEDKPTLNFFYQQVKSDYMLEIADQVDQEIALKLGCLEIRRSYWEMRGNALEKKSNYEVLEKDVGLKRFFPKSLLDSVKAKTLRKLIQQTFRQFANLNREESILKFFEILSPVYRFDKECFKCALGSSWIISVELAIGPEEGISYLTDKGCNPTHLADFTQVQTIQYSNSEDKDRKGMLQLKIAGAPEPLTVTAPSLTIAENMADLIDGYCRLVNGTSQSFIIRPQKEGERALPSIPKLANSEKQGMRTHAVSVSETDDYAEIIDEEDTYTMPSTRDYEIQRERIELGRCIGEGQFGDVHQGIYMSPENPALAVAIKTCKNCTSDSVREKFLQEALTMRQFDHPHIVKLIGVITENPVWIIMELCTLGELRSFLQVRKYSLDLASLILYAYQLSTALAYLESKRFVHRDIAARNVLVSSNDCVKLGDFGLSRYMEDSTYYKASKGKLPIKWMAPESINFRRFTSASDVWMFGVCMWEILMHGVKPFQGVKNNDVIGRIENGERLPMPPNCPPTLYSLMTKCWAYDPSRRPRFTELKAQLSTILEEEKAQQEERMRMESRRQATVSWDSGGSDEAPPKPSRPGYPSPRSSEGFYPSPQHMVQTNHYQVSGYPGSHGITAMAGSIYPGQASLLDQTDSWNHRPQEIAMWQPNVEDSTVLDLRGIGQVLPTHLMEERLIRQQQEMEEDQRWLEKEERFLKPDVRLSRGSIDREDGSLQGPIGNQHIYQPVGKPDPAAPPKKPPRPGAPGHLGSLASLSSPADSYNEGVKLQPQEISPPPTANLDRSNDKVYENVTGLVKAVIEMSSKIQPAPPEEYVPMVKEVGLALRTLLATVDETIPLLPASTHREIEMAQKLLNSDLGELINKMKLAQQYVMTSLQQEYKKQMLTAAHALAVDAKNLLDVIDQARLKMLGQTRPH
Chain of Follistatin (Homo sapiens) (P19883 whole entry, looked up): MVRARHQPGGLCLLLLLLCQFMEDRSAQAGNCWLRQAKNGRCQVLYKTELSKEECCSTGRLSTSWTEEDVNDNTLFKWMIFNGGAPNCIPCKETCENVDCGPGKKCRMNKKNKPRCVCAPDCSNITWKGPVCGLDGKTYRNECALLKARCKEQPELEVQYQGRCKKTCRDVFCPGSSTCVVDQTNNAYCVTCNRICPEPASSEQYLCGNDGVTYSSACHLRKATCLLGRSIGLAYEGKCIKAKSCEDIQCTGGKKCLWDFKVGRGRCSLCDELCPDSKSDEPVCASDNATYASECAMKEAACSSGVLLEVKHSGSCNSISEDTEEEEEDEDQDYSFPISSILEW
Chain of Luciferin 4-monooxygenase (Photinus pyralis) (P08659 whole entry, looked up): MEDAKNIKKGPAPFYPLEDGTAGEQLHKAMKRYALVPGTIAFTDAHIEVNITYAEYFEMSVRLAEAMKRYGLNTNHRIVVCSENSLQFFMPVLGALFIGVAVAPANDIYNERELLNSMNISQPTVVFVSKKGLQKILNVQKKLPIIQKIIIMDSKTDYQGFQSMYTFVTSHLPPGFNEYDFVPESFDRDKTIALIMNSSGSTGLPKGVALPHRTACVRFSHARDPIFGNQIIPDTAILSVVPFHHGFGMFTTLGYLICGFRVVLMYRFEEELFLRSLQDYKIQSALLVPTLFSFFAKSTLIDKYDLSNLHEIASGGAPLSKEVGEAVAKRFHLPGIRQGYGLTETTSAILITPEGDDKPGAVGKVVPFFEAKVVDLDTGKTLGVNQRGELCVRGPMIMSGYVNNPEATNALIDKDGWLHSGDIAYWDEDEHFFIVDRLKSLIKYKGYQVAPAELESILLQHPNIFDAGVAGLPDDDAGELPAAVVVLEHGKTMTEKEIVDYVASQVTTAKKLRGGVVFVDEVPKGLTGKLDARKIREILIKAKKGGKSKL

On to `CC(C)CNC(=O)[C@@H]1c2ccccc2C(=O)N(CC23CC4CC(CC(C4)C2)C3)[C@H]1c1ccc(CO)cc1`, for which the composite z-score was 1.94 in [1]; 1.14 in test [2]; 0.257 in [3]; 0.592 in test [4]; 0.466 in [5]; -0.0903 in test [6]. The composite z-score was 0.366 with Lefty1; 0.674 in test [8]; 0.0626 in [10]; 0.524 in test [15]; -0.212 in test [16]; -0.218 in the test with Torsin-1A (Homo sapiens) [17]. In addition, the values for the composite z-score (with Torsin-1A (Homo sapiens) [18]; in [19]) were 0.546 and 0.354, respectively. Besides, the z-score in [7] was 0.47; in test [9], 1.27 (inactive); in test [11] it was -3.74 (inactive); in [12], -1.44 (inactive); in test [13], -0.206 (inactive); in test [14], -0.401 (inactive).

As to `COCCCN1C(=O)[C@@]2(Cc3ccccc31)c1ccccc1C(=O)N(Cc1ccccc1OC)[C@H]2c1ccc(CO)cc1`, the composite z-score in test [1] is -1.44; in test [2], -0.717; in test [3], -0.725; in test [4], 0.0715; in test [5] it was -1.07; in [6], -0.665. Further, the composite z-score was -0.566 in the test with Lefty1; -0.0303 in [8]; -0.0515 in [10]; -0.111 in [15]; -0.108 in test [16]; -0.596 in the test with Torsin-1A (Homo sapiens) [17]. Moreover, the composite z-score in the test with Torsin-1A (Homo sapiens) [18] is -0.274; in test [19], 0.0923. Also, the z-score in [7] was 0.0581; in [9] it was -0.522 (inactive); in test [11] it was 0.532 (inactive); in [12], 0.53 (inactive); in [13] it was 0.0279 (inactive); in test [14] it was 1.2 (inactive).

For the compound `CCc1cccc(NC(=O)O[C@H]2[C@H](OC(=O)Nc3ccc4c(c3)OCO4)[C@H](OC(=O)Nc3ccc4c(c3)OCO4)[C@@H](OC)O[C@@H]2CO)c1`, the composite z-score in test [1] was 2.14; in test [2], 1.24; in test [3] it was -0.164; in [4] it was 0.97; in [5], 0.987; in [6] it was 0.0183. The composite z-score in the test with Lefty1 came out at 0.478; in [8], 0.815; in [10], 0.322; in test [15], 0.0602; in test [16] it was 0.0497; in the test with Torsin-1A (Homo sapiens) [17] it was 0.138. For the same compound, the composite z-score with Torsin-1A (Homo sapiens) [18] stood at 0.97; in test [19], 1.91. Besides, the z-score in [7] was -0.308; in test [9], -10.5 (active); in test [11] it was -4.18 (inactive); in test [12], -0.373 (inactive); in test [13], -0.3 (inactive); in test [14] it was -0.321 (inactive).

As to `O=C1C2C=CC(C(O)c3cccs3)N(Nc3ccccc3)C2C(=O)N1c1ccccc1` (stereo not given), the composite z-score in test [1] was -0.0476; in [2], -0.741; in test [3] it was 0.948; in [4], 0.183; in [5], 0.761; in test [6], -0.473. For the same compound, the composite z-score in the test with Lefty1 is -0.289; in test [8] it was 0.253; in test [10] it was 0.114; in test [15], 0.195; in [16] it was -0.0604; with Torsin-1A (Homo sapiens) [17], -0.372. The figures for the composite z-score (with Torsin-1A (Homo sapiens) [18]; in test [19]) were -0.629 and 0.0003, respectively. Further, the z-score in [7] is -0.4; in [9] it was -0.802 (inactive); in [11] it was -2.55 (inactive); in test [12] it was -0.991 (inactive); in test [13], -0.136 (inactive); in [14], 0.592 (inactive).

Regarding `CCOC(=O)C[C@H]1[C@H](OC(=O)Cc2ccc3c(c2)OCO3)[C@@H](NC(=O)c2ccccc2)c2cc(OCCCO)ccc2N1C(=O)Cc1ccc(OC)cc1`, the composite z-score in [1] was 0.752; in test [2], 0.263; in test [3], 0.161; in [4], 0.792; in [5], 0.19; in test [6] it was -0.027. Moreover, the composite z-score is 0.305 in the test with Lefty1; 0.674 in [8]; -0.0328 in test [10]; 0.662 in test [15]; -0.045 in [16]; 0.693 with Torsin-1A (Homo sapiens) [17]. Moreover, the values for the composite z-score (with Torsin-1A (Homo sapiens) [18]; in [19]) were 0.749 and -0.256, respectively. The z-score in test [7] is 0.291; in [9], 0.296 (inactive); in test [11], -1.82 (inactive); in [12], -1.04 (inactive); in test [13], 2.31 (inactive); in test [14] it was -0.789 (inactive).

(Values after PubChem BioAssay.)
